Records with an inconclusive call do not appear. A call without a number means that no potency is given here. Activity calls are given as the source filed them. Calls come from the whole dose curve; as a rule, active = well fitted cell-killing curve with a large enough effect in the repeat runs; inconclusive = weak or mixed curves, or effect the other way; inactive = flat fitted curve, though single readings scatter.
Assay: qHTS assay to identify small molecule antagonists of the retinoid acid receptor (RAR) signaling pathway - cell viability counter screen (AID 1159551); note: nearly all actives have a fitted effect of over 35% in size
Conditions: C3RL4 cells viability, ATP luminescence (CellTiter-Glo), 6 h; series mostly up to 92.4 µM
From the text: U.S. Tox21 Program National Center for Advancing Translational Sciences [NCATS] NIH Chemical Genomics Center [NCGC] U.S. Environmental Protection Agency [EPA] National Institutes of Environmental Health Sciences [NIEHS] National Toxicology Program [NTP] U.S. Food and Drug Administration [FDA] Tox21 Assay Overview: All-trans Retinoic acid (atRA) is the potent natural metabolite of retinol and plays an important role in normal embryonic development and maintenance of cellular phenotype in adult animals. atRA is the activating ligand for the retinoic acid receptors (RARs) which form heterodimers with retinoid X receptors (RXRs) on the retinoic acid response element (RARE). Through activation of the RAR/RXRs nuclear receptors, atRA regulates the transcription of a large number of protein-coding genes and regulatory RNAs. Intracellular levels of atRA are controlled by the retinol signaling pathway (RSP) that regulates the biosynthesis and catabolism of atRA to maintain physiological levels. Chemicals that interfere with the RSP can cause abnormal intracellular levels of atRA and therefore are potential developmental toxicants. To assess compounds for the potential adverse effect on embryonic development through interfering with retinol signaling, a cell-based RARE luciferase reporter gene assay was used. C3RL4 cell line (OARSA/CFSAN/FDA, Laurel, MD) was used to screen Tox21 10K compound library for identifying inhibitors of the RSP. Also cytotoxicity was assessed by determining the viability of cells based on the quantitation of ATP.
Tox21 Assay Protocol Summary: C3RL4 cells were seeded at 1,000/well in 4 uL of assay medium into white solid 1,536-well tissue culture plates (Greiner Bio-One North America Inc. Monroe, NC) using a Multidrop Combi (Thermo Scientific, Waltham, MA) dispenser. After incubation at 37 C and 5% CO2 for an overnight, 23 nL of compounds dissolved in DMSO, positive control or DMSO only were transferred by a Pintool station (Kalypsys, San Diego, CA). One ul of 1 uM (final concentration) of Retinol was added right after the compound addition by using a Flying Reagent Dispenser (FRD) (Aurora Discovery, San Diego, CA). After 6 hr incubation at 37 C and 5% CO2, 5 uL of CellTiter-Glo reagent (Promega Corporation, Madison, WI) was added to each assay plate using an FRD. Luminescence was quantified on a ViewLux plate reader (PerkinElmer, Waltham, MA) after 30 min incubation at room temperature.
In the case of `COc1ccc(OC)c(CC(C)N)c1` (stereo not given), the Potency was “inactive”. For `CC(C)N1C(=O)N(c2ccccc2)CSC1=NC(C)(C)C`, the Potency was “inactive”. With `O=c1ssc(Cl)c1Cl` the Potency was 68.6 µM (active). In the case of `Cc1cc(C)cc(OP(=O)(Oc2cc(C)cc(C)c2)Oc2cc(C)cc(C)c2)c1`, the Potency was “inactive”. With `CCCCCCCCCC[N+](C)(C)CCCCCCCCCC` the Potency was 61.1 µM (active). For `Nc1ccc(Sc2ccc(N)cc2)cc1`, the Potency was “inactive”. In the case of `[Cd+2].[Cl-].[Cl-]`, the Potency was “inactive”. In the case of `Clc1ccc(-c2ccccc2)cc1`, the Potency was “inactive”. For `Nc1ccc([N+](=O)[O-])cc1Cl`, the Potency was “inactive”. In the case of `CC(C)(O)c1cnn2c(-c3ccc(F)c(-c4c(F)cccc4C#N)c3)cnc2n1`, the Potency was “inactive”. For `C[C@@H]1CC[C@@]2(OC1)O[C@H]1[C@@H](O)[C@H]3[C@@H]4CC[C@H]5C[C@@H](O[C@@H]6O[C@H](CO)[C@H](O[C@@H]7O[C@H](CO)[C@@H](O)[C@H](O[C@@H]8OC[C@@H](O)[C@H](O)[C@H]8O)[C@H]7O[C@@H]7O[C@H](CO)[C@@H](O)[C@H](O[C@@H]8O[C@H](CO)[C@@H](O)[C@H](O)[C@H]8O)[C@H]7O)[C@H](O)[C@H]6O)[C@H](O)C[C@]5(C)[C@H]4CC[C@]3(C)[C@H]1[C@@H]2C`, the Potency was 25.8 µM (active). In the case of `CCCCCCCCCCCCBr`, the Potency was “inactive”. With `CCOP(=S)(OCC)SCS(=O)(=O)CC` the Potency was “inactive”. With `Nc1c(Oc2ccccc2)cc(O)c2c1C(=O)c1ccccc1C2=O` the Potency was “inactive”. With `CN(CCCC(=O)c1cccnc1)N=O` the Potency was “inactive”. For `COC(=O)N(C(=O)N1CO[C@@]2(C(=O)OC)Cc3cc(Cl)ccc3C2=N1)c1ccc(OC(F)(F)F)cc1`, the Potency was “inactive”. In the case of `CC(=O)/C=C/c1ccc2c(c1)OCO2`, the Potency was “inactive”. With `S=C=Nc1cccc2ccccc12` the Potency was “inactive”. For `C[C@]12CC[C@H]3[C@@H](CCC4=CC(=O)CC[C@@]43C)[C@@H]1CC[C@@H]2O`, the Potency was “inactive”. For `CCOCn1c(-c2ccc(Cl)cc2)c(C#N)c(Br)c1C(F)(F)F`, the Potency was “inactive”. With `COc1ccc([N+](=O)[O-])cc1O` the Potency was “inactive”. With `Cc1cccc(OP(=O)(Oc2cccc(C)c2)Oc2cccc(C)c2)c1` the Potency was “inactive”. With `FC(F)(F)c1cccc(C2=CCN(CCc3ccc4ccccc4c3)CC2)c1` the Potency was “inactive”. With `CCCN(CCC)CCc1c[nH]c2ccccc12` the Potency was “inactive”. With `CC(C)Oc1cccc(NC(=O)c2ccccc2C(F)(F)F)c1` the Potency was “inactive”. For `COP(=O)(CCC(=O)NCO)OC`, the Potency was “inactive”. For `Fc1ccc(Oc2ccnc3cc(Cl)cc(Cl)c23)cc1`, the Potency was “inactive”. With `c1ccc2cc3c(cc2c1)-c1cccc2cccc-3c12` the Potency was “inactive”. With `FC(Cl)(Cl)Cl` the Potency was “inactive”. For `CCCCCCCCCCCCCCCCCCn1cc[n+](C)c1`, the Potency was 48.3 µM (active). In the case of `C[C@@H]1O[C@@H](O[C@H]2C[C@@H](O)[C@]3(CO)[C@H]4[C@H](O)C[C@]5(C)[C@@H](C6=CC(=O)OC6)CC[C@]5(O)[C@@H]4CC[C@]3(O)C2)[C@H](O)[C@H](O)[C@H]1O`, the Potency was “inactive”. With `Oc1cccc(-c2ccccc2)c1` the Potency was “inactive”. In the case of `N#CCc1ccc(Cl)cc1`, the Potency was “inactive”. With `CCOP(=S)(OCC)SCS(=O)(=O)C(C)(C)C` the Potency was “inactive”. In the case of `CCC(C)c1cc(C(C)(C)C)cc(-n2nc3ccccc3n2)c1O` (stereo not given), the Potency was “inactive”. For `CCN(CC)C(=S)[S-].CCN(CC)C(=S)[S-].[Zn+2]`, the Potency was 30.4 µM (active). In the case of `C=COCCCl`, the Potency was “inactive”. For `C=CCOC(N)=O`, the Potency was “inactive”. With `CSCCCN=C=S` the Potency was “inactive”. For `CC(C)[C@H](C(=O)O[C@H](C#N)c1cccc(Oc2ccccc2)c1)c1ccc(Cl)cc1`, the Potency was “inactive”.

From PubChem BioAssay (Tox21)
Potency is the fitted concentration of half-maximal effect.
